# Compound activity from PubChem BioAssay.
# Hits are enriched below; roughly 2% of the tested compounds scored in any of these assays.
# PolyA inhibitor: inhibitors of polyadenylation in S. cerevisiae; S. cerevisiae SKY197-pL101 polyadenylation reporter, beta-gal luminescence; efflux-impaired pdr1/pdr3 knockout yeast; score 100 = 6 SD above DMSO; activity score, % at 12 µM; 300,000 compounds, 0.02% hits; AID 1875;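 active = lowest replicate activity score at least 50, where 100 means six control SD above control mean; inconclusive = lowest score under 50 but half or more replicates reach 50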;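 also: yeast exposed to compound for 9 h at 30 °C; higher score means more reporter readthrough which indicates perturbed polyadenylation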
# Platelet DG rel: platelet dense granule release activity; human platelet-rich plasma, SFLLRN dense granule ATP release, luminescence; inhibition, %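 (compounds screened at 7.5 µM in platelet-rich plasma)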; 300,000 compounds, 0.22% hits;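 active = mean replicate score, as percent of positive control, at or above 50; inconclusive = mean below 50 but at least one replicate at or above 50; inactive = mean and every replicate below 50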
# Yeast superoxide: lowers age-related superoxide in aged yeast cells; superoxide response (% of plate mean), % at 10 µM; S. cerevisiae aged cells, superoxide DHE fluorescence; stronger effect = lower value; 330,000 compounds, 0.18% hits;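 active = superoxide response under a set limit, about three screen SD below normal, cut at about 65% in these data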;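 also: yeast aged for seven days with compound at 30 °C before DHE staining; 100% = average MFI of all compound-treated wells on the plate with controls excluded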
# Calb FLC: C. albicans growth modulation with fluconazole; C. albicans CaCi-2 (fluconazole-resistant clinical isolate) + fluconazole, Alamar Blue growth, 48 h; AID 1979; growth inhibition, % (test concentration not listed); 300,000 compounds, 0.57% hits;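 active = growth inhibition above about 58% in most replicates, limit read from the data, passing the limit was not always enough; inconclusive = exactly half the replicates above a set limit; inactive = most replicates below a set limit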;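 also: all wells also contain fluconazole at 8 µg/ml as a sub-toxic cotreatment; 0% = median of DMSO wells and 100% = median of geldanamycin control wells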
# SKKanGAS inh: inhibitors of SKKanGAS S. pyogenes growth in kanamycin (SK-promoter or general growth effect); BacTiter-Glo, 6 h; inhibition, % at 7.5 µM; 300,000 compounds, 1.3% hits; AID 1662;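 active = mean replicate score, as percent of positive control median, at least 50; inconclusive = mean below 50 but one replicate at or above 50; inactive = mean and every replicate below 50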;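 also: strain carries kanamycin resistance gene driven by streptokinase promoter and grows in 40 µg/ml kanamycin; loss of luminescence reflects streptokinase promoter inhibition or plain growth inhibition; 0% = median of DMSO wells and 100% = positive control at its reference dose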
# Active calls of the source: *; u = inconclusive; x = no result shown.
SMILES,PolyA inhibitor,Platelet DG rel,Yeast superoxide,Calb FLC,SKKanGAS inh
Cc1ccccc1CNC(=O)C(=O)NCC1CCCN1S(=O)(=O)c1cccs1 (stereo unspecified),-0.5,-5.6,x,-1.7,-3.9
O=C(CN1C(=O)NC2(CCCCC2)C1=O)Nc1ccccc1N1CCCC1,11.8,-6.0,89.3,x,-9.2
O=C(CSc1nc2ccccc2[nH]1)Nc1ccc(N2CCOCC2)cc1,1.4,-3.7,105.1,-0.6,-5.5
CC1CCC(C(C)C)C(OC(=O)Cn2c(-c3ccc(Br)cc3)[n+](C)c3ccccc32)C1 (stereo unspecified),-10.8,3.5,86.0,108.1*,10.2
Cc1cc(O)c(/C=N/Nc2ccc(Cl)cc2)c(=O)o1,-25.3,2.2,120.4,87.1*,-18.3
O=C(Nc1nnc(-c2ccccc2)o1)c1cccc(N2C(=O)CCC2=O)c1,7.8,5.6,104.6,100.0*,-0.4
Cc1ccc(C)c(OCCC(=O)N(C)CC(=O)Nc2c(C)cccc2C)c1,x,x,103.8,x,x
O=C(CN(c1ccc(Cl)c(C(F)(F)F)c1)S(=O)(=O)c1ccccc1)N/N=C/c1cccc2c1OCCO2,-0.1,2.7,81.0,1.5,54.2*
CCn1ccnc1CN1CCC(n2nccc2NC(=O)c2ccccc2OC)CC1,8.7,-3.9,92.3,-2.9,-6.6
Cc1ccc(C(=O)CCC(=O)Nc2ccccc2C)c(C)c1,5.0,7.6,94.0,3.9,5.4
O=C(Nc1ccc(N2CCOCC2)cc1)c1cn2ccccc2n1,11.5,68.4*,110.3,2.9,26.9
Nc1c(S(=O)(=O)c2cccs2)c2nc3ccccc3nc2n1/N=C/c1cccc(O)c1,-0.5,-6.5,89.5,8.3,72.3*
O=C(NC(=S)Nc1ccccc1N1CCCC1)c1ccccc1[N+](=O)[O-],-7.4,8.3,95.1,0.6,6.1
CN(C(=O)c1ccoc1)c1ccc2ccccc2c1,-4.5,-8.6,110.3,5.4,-2.8
COc1cc(OC)cc(OC(=O)C2CCN(S(=O)(=O)c3ccc(OC)c(OC)c3)CC2)c1,-7.2,21.5,94.2,-6.9,-6.9
NC(=S)N/N=C\c1c(OCc2ccccc2Cl)ccc2ccccc12,-14.3,-5.5,90.3,33.7,49.7*
Cc1nonc1C(=O)N/N=C/c1ccc([N+](=O)[O-])o1,6.9,1.3,115.3,82.4*,-5.3
COc1ccccc1Cn1nnc2c(=O)[nH]c(C3CCN(C(=O)c4ccccc4Cl)CC3)nc21,2.1,-4.3,108.9,-1.0,90.7*
O=C1[C@H]2[C@H](C=CC[C@H]2C(=O)N2CCOCC2)CCN1Cc1ccccc1,-8.0,-1.6,113.8,-6.6,4.8
Cc1cc(C)cc(C(=O)Nc2nnc(SCC(=O)NCC3CCCO3)s2)c1 (stereo unspecified),-1.2,-6.5,90.1,-1.7,-2.0
CCCCN(CC)S(=O)(=O)c1ccc(C(=O)Nc2nnc(CSC)o2)cc1,-4.1,2.8,97.4,-5.4,25.3
O=C(C1CCCN(S(=O)(=O)c2ccc(F)cc2)C1)N1CCCCC1 (stereo unspecified),2.3,-12.3,89.2,-39.4,-2.0
Cc1nn(-c2ccccc2)c(C)c1C(=O)Nc1nnc(-c2ccco2)o1,-4.1,3.6,97.8,84.0*,5.8
CSc1nn2cc(CCN3CCOCC3)c(-c3ccc(F)cc3)nc2c1C#N,-4.0,1.0,95.3,28.0,-0.1
NS(=O)(=O)c1ccc(N=Nc2ccc(O)c3ncccc23)cc1,2.7,12.1,89.3,79.2*,10.8
SMILES,PolyA inhibitor,Platelet DG rel,Yeast superoxide,Calb FLC,SKKanGAS inh
O=C(Nc1nc2ccc(F)cc2s1)c1ccccn1,-24.0,28.5,97.0,9.5,97.7*
O=C(c1cc(COc2ccc(F)cc2Cl)on1)N1CC2C[C@@H]3CC1C[C@H](C2)C3,-3.5,-4.7,107.7,-8.9,-2.6
O=C(NC(=S)N(Cc1ccccc1)Cc1ccccc1)c1ccccc1F,-31.4,3.6,81.1,16.3,94.2*
COc1ccc(Cn2c(SCc3ccc(C)cc3)nc3cc(OC)c(OC)cc3c2=N)cc1Cl,3.2,0.3,83.6,22.5,101.8*
C=CCn1c(Cc2cccs2)nnc1SCC(=O)c1cccc(Br)c1,-16.0,1.2,100.0,9.1,4.0
Cc1ccc2nc(/C(C#N)=C\c3ccc(N4CCOCC4)o3)[nH]c2c1,u,4.2,105.3,8.9,9.3
O=c1c2ccccc2nc(N/N=C/c2ccc(O)cc2)n1O,17.0,24.5,90.6,-7.9,14.7
C/C(=N\Nc1ccc(C(=O)O)cc1)c1ccc2c(c1)Nc1ccccc1S2,-13.3,3.2,90.1,u,80.7*
CCOC(=O)C1(CCOc2ccccc2)CCN(Cc2ccc(OCC)c(CO)c2)CC1,-2.7,3.1,98.1,-5.7,-2.9
CC(C)(C)c1cc(CCC(=O)NNC(=O)c2ccco2)cc(C(C)(C)C)c1O,-5.3,-2.7,100.2,0.5,23.3
NC(=O)c1ccccc1N/C=C/C(=O)c1ccc(Cl)cc1Cl,3.0,51.5*,x,10.6,4.2
O=C(/C=C/Nc1ccccc1Br)c1ccccn1,0.5,53.9*,101.6,-0.8,13.9
COc1ccc(CCNC(=O)CSc2n[nH]c(N)n2)cc1OC,-14.6,-33.4,102.3,-11.6,0.2
C/C(=N\NC(=O)c1ccccc1NC(=O)c1ccc(Cl)cc1)c1ccncc1,-5.1,96.2*,84.6,2.1,75.7*
COc1ccc(C(=O)O/N=C(\N)c2ccc(Br)cc2)cc1,5.8,0.4,129.7,-1.4,0.8
CCn1c(=S)[nH]c2scc(-c3cccs3)c2c1=O,-31.7,-0.7,x,79.8*,29.0
CN(C)CCCNC(=S)NCC(c1ccc(Cl)cc1Cl)c1c[nH]c2ccccc12 (stereo unspecified),3.0,4.8,106.5,1.5,55.8*
CCOC1=NN(c2ncc(C(F)(F)F)cc2Cl)C(=O)/C1=C/N(C)C,1.8,2.3,88.5,21.5,0.0
COc1ccc(-c2nc(-c3ccncc3)no2)cc1OC,-20.6,5.9,103.3,102.2*,0.2
Cc1[nH]cnc1C(=O)N/N=C/c1c(Cl)cccc1Cl,-4.1,72.0*,82.8,-7.3,14.0
O=C(NN=C1CCCC1)c1ccc(Cl)cc1,18.5,1.6,98.4,8.6,17.5
O=C(NCc1ccco1)c1ccccc1NS(=O)(=O)c1ccc(Cl)s1,1.3,-23.6,114.9,61.7,4.2
COc1ccccc1N1CCN(Cc2cc(=O)c(OCC(=O)NC3CCCC3)co2)CC1,-15.4,16.3,108.3,6.7,-2.9
CC(CCc1ccccc1)NC(=S)NC(=O)c1ccco1 (stereo unspecified),0.4,-0.2,109.4,-11.9,4.3
Nc1ccc(Sc2ccc([N+](=O)[O-])cc2)cc1,-0.4,2.8,92.3,93.3*,-2.7
